Laboratory results as given in the supplement of paper PMC4466140.

Target: AgAbp1
Assay: SPOT peptide array binding signal intensity (averaged, normalized) (arbitrary units (background-subtracted, floor 0; scale differs between SH3 domains)); higher = stronger binding of the SH3 domain to the peptide
Method in brief: (§1)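 GST-SH3 fusions from four yeast species, purified on glutathione Sepharose, were incubated at 10 μg/ml overnight at 4°C on membranes of synthetic 15-mer peptides in which cysteines were replaced with serines. Binding signal is the normalized, background-subtracted spot intensity averaged over replicates, in domain-specific arbitrary units.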

Row | Binder | SPOT peptide array binding signal intensity
1 | RTIRKLPLMSLSEYF | 7.5

Target: AgBbc1
Assay: as above
Method in brief: as §1

Row | Binder | SPOT peptide array binding signal intensity
2 | RTIRKLPLMSLSEYF | 14.5

Target: AgBem1-D1
Assay: as above
Method in brief: as §1

Row | Binder | SPOT peptide array binding signal intensity
3 | RTIRKLPLMSLSEYF | 106

Target: AgBzz1-D1
Assay: as above
Method in brief: as §1

Row | Binder | SPOT peptide array binding signal intensity
4 | RTIRKLPLMSLSEYF | 8

Target: AgBzz1-D2
Assay: as above
Method in brief: as §1

Row | Binder | SPOT peptide array binding signal intensity
5 | RTIRKLPLMSLSEYF | 21

Target: AgCyk3
Assay: as above
Method in brief: as §1

Row | Binder | SPOT peptide array binding signal intensity
6 | RTIRKLPLMSLSEYF | 0.5

Target: AgFus1
Assay: as above
Method in brief: as §1

Row | Binder | SPOT peptide array binding signal intensity
7 | RTIRKLPLMSLSEYF | 345

Target: AgHof1
Assay: as above
Method in brief: as §1

Row | Binder | SPOT peptide array binding signal intensity
8 | RTIRKLPLMSLSEYF | 34.5

Target: AgHse1
Assay: as above
Method in brief: as §1

Row | Binder | SPOT peptide array binding signal intensity
9 | RTIRKLPLMSLSEYF | 356

Target: AgLsb1
Assay: as above
Method in brief: as §1

Row | Binder | SPOT peptide array binding signal intensity
10 | RTIRKLPLMSLSEYF | ≤ 0

Target: AgLsb4
Assay: as above
Method in brief: as §1

Row | Binder | SPOT peptide array binding signal intensity
11 | RTIRKLPLMSLSEYF | 61.5

Target: AgMyo5
Assay: as above
Method in brief: as §1

Row | Binder | SPOT peptide array binding signal intensity
12 | RTIRKLPLMSLSEYF | 0.25

Target: AgNbp2
Assay: as above
Method in brief: as §1

Row | Binder | SPOT peptide array binding signal intensity
13 | RTIRKLPLMSLSEYF | 379

Target: AgRvs167
Assay: as above
Method in brief: as §1

Row | Binder | SPOT peptide array binding signal intensity
14 | RTIRKLPLMSLSEYF | 3

Target: AgSho1
Assay: as above
Method in brief: as §1

Row | Binder | SPOT peptide array binding signal intensity
15 | RTIRKLPLMSLSEYF | 122

Target: AgSla1-D1-D2
Assay: as above
Method in brief: as §1

Row | Binder | SPOT peptide array binding signal intensity
16 | RTIRKLPLMSLSEYF | 46

Target: AgSla1-D3
Assay: as above
Method in brief: as §1

Row | Binder | SPOT peptide array binding signal intensity
17 | RTIRKLPLMSLSEYF | 8

Target: CaAbp1-D1
Assay: as above
Method in brief: as §1

Row | Binder | SPOT peptide array binding signal intensity
18 | RTIRKLPLMSLSEYF | 285

Target: CaAbp1-D2
Assay: as above
Method in brief: as §1

Row | Binder | SPOT peptide array binding signal intensity
19 | RTIRKLPLMSLSEYF | 123

Target: CaBbc1
Assay: as above
Method in brief: as §1

Row | Binder | SPOT peptide array binding signal intensity
20 | RTIRKLPLMSLSEYF | 42.5

Target: CaBem1-D1
Assay: as above
Method in brief: as §1

Row | Binder | SPOT peptide array binding signal intensity
21 | RTIRKLPLMSLSEYF | 66.5

Target: CaBzz1-D1
Assay: as above
Method in brief: as §1

Row | Binder | SPOT peptide array binding signal intensity
22 | RTIRKLPLMSLSEYF | 82.5

Target: CaBzz1-D2
Assay: as above
Method in brief: as §1

Row | Binder | SPOT peptide array binding signal intensity
23 | RTIRKLPLMSLSEYF | 63.5

Target: CaCyk3
Assay: as above
Method in brief: as §1

Row | Binder | SPOT peptide array binding signal intensity
24 | RTIRKLPLMSLSEYF | 59

Target: CaFus1
Assay: as above
Method in brief: as §1

Row | Binder | SPOT peptide array binding signal intensity
25 | RTIRKLPLMSLSEYF | 942

Target: CaHof1
Assay: as above
Method in brief: as §1

Row | Binder | SPOT peptide array binding signal intensity
26 | RTIRKLPLMSLSEYF | ≤ 0

Target: CaHse1
Assay: as above
Method in brief: as §1

Row | Binder | SPOT peptide array binding signal intensity
27 | RTIRKLPLMSLSEYF | 121

Target: CaLsb1
Assay: as above
Method in brief: as §1

Row | Binder | SPOT peptide array binding signal intensity
28 | RTIRKLPLMSLSEYF | 4.5

Target: CaLsb4
Assay: as above
Method in brief: as §1

Row | Binder | SPOT peptide array binding signal intensity
29 | RTIRKLPLMSLSEYF | 282

Target: CaMyo5
Assay: as above
Method in brief: as §1

Row | Binder | SPOT peptide array binding signal intensity
30 | RTIRKLPLMSLSEYF | 6

Target: CaNbp2
Assay: as above
Method in brief: as §1

Row | Binder | SPOT peptide array binding signal intensity
31 | RTIRKLPLMSLSEYF | 571

Target: CaRvs167
Assay: as above
Method in brief: as §1

Row | Binder | SPOT peptide array binding signal intensity
32 | RTIRKLPLMSLSEYF | 42.5

Target: CaRvs167-3
Assay: as above
Method in brief: as §1

Row | Binder | SPOT peptide array binding signal intensity
33 | RTIRKLPLMSLSEYF | 4.75

Target: CaSho1
Assay: as above
Method in brief: as §1

Row | Binder | SPOT peptide array binding signal intensity
34 | RTIRKLPLMSLSEYF | 668

Target: CaSla1-D1-D2
Assay: as above
Method in brief: as §1

Row | Binder | SPOT peptide array binding signal intensity
35 | RTIRKLPLMSLSEYF | 152

Target: CaSla1-D3
Assay: as above
Method in brief: as §1

Row | Binder | SPOT peptide array binding signal intensity
36 | RTIRKLPLMSLSEYF | 98.2

Target: ScAbp1
Assay: as above
Method in brief: as §1

Row | Binder | SPOT peptide array binding signal intensity
37 | RTIRKLPLMSLSEYF | 23

Target: ScBbc1
Assay: as above
Method in brief: as §1

Row | Binder | SPOT peptide array binding signal intensity
38 | RTIRKLPLMSLSEYF | 5.25

Target: ScBem1-D1
Assay: as above
Method in brief: as §1

Row | Binder | SPOT peptide array binding signal intensity
39 | RTIRKLPLMSLSEYF | 48

Target: ScBzz1-D1
Assay: as above
Method in brief: as §1

Row | Binder | SPOT peptide array binding signal intensity
40 | RTIRKLPLMSLSEYF | 15

Target: ScBzz1-D2
Assay: as above
Method in brief: as §1

Row | Binder | SPOT peptide array binding signal intensity
41 | RTIRKLPLMSLSEYF | 21

Target: ScCyk3
Assay: as above
Method in brief: as §1

Row | Binder | SPOT peptide array binding signal intensity
42 | RTIRKLPLMSLSEYF | 28.5

Target: ScFus1
Assay: as above
Method in brief: as §1

Row | Binder | SPOT peptide array binding signal intensity
43 | RTIRKLPLMSLSEYF | 328

Target: ScHof1
Assay: as above
Method in brief: as §1

Row | Binder | SPOT peptide array binding signal intensity
44 | RTIRKLPLMSLSEYF | 3

Target: ScHse1
Assay: as above
Method in brief: as §1

Row | Binder | SPOT peptide array binding signal intensity
45 | RTIRKLPLMSLSEYF | 1080

Target: ScLsb1
Assay: as above
Method in brief: as §1

Row | Binder | SPOT peptide array binding signal intensity
46 | RTIRKLPLMSLSEYF | 2

Target: ScLsb2
Assay: as above
Method in brief: as §1

Row | Binder | SPOT peptide array binding signal intensity
47 | RTIRKLPLMSLSEYF | ≤ 0

Target: ScLsb3
Assay: as above
Method in brief: as §1

Row | Binder | SPOT peptide array binding signal intensity
48 | RTIRKLPLMSLSEYF | 639

Target: ScLsb4
Assay: as above
Method in brief: as §1

Row | Binder | SPOT peptide array binding signal intensity
49 | RTIRKLPLMSLSEYF | 92

Target: ScMyo3
Assay: as above
Method in brief: as §1

Row | Binder | SPOT peptide array binding signal intensity
50 | RTIRKLPLMSLSEYF | 2.5

Target: ScMyo5
Assay: as above
Method in brief: as §1

Row | Binder | SPOT peptide array binding signal intensity
51 | RTIRKLPLMSLSEYF | 4.5

Target: ScNbp2
Assay: as above
Method in brief: as §1

Row | Binder | SPOT peptide array binding signal intensity
52 | RTIRKLPLMSLSEYF | 556

Target: ScPex13
Assay: as above
Method in brief: as §1

Row | Binder | SPOT peptide array binding signal intensity
53 | RTIRKLPLMSLSEYF | 54.2

Target: ScRvs167
Assay: as above
Method in brief: as §1

Row | Binder | SPOT peptide array binding signal intensity
54 | RTIRKLPLMSLSEYF | 71.7

Target: ScSho1
Assay: as above
Method in brief: as §1

Row | Binder | SPOT peptide array binding signal intensity
55 | RTIRKLPLMSLSEYF | 1040

Target: ScSla1-D1-D2
Assay: as above
Method in brief: as §1

Row | Binder | SPOT peptide array binding signal intensity
56 | RTIRKLPLMSLSEYF | 290

Target: ScSla1-D3
Assay: as above
Method in brief: as §1

Row | Binder | SPOT peptide array binding signal intensity
57 | RTIRKLPLMSLSEYF | 58.2

Target: SpAbp1-D1
Assay: as above
Method in brief: as §1

Row | Binder | SPOT peptide array binding signal intensity
58 | RTIRKLPLMSLSEYF | 85.5

Target: SpBbc1
Assay: as above
Method in brief: as §1

Row | Binder | SPOT peptide array binding signal intensity
59 | RTIRKLPLMSLSEYF | 1

Target: SpBzz1-D1
Assay: as above
Method in brief: as §1

Row | Binder | SPOT peptide array binding signal intensity
60 | RTIRKLPLMSLSEYF | 109

Target: SpBzz1-D2
Assay: as above
Method in brief: as §1

Row | Binder | SPOT peptide array binding signal intensity
61 | RTIRKLPLMSLSEYF | 1

Target: SpCyk3
Assay: as above
Method in brief: as §1

Row | Binder | SPOT peptide array binding signal intensity
62 | RTIRKLPLMSLSEYF | 8.5

Target: SpHof1
Assay: as above
Method in brief: as §1

Row | Binder | SPOT peptide array binding signal intensity
63 | RTIRKLPLMSLSEYF | 239

Target: SpHof1-2
Assay: as above
Method in brief: as §1

Row | Binder | SPOT peptide array binding signal intensity
64 | RTIRKLPLMSLSEYF | 18

Target: SpHof1-3
Assay: as above
Method in brief: as §1

Row | Binder | SPOT peptide array binding signal intensity
65 | RTIRKLPLMSLSEYF | 327

Target: SpHse1
Assay: as above
Method in brief: as §1

Row | Binder | SPOT peptide array binding signal intensity
66 | RTIRKLPLMSLSEYF | 458

Target: SpLsb1
Assay: as above
Method in brief: as §1

Row | Binder | SPOT peptide array binding signal intensity
67 | RTIRKLPLMSLSEYF | 3.5

Target: SpLsb4
Assay: as above
Method in brief: as §1

Row | Binder | SPOT peptide array binding signal intensity
68 | RTIRKLPLMSLSEYF | 816

Target: SpMyo1
Assay: as above
Method in brief: as §1

Row | Binder | SPOT peptide array binding signal intensity
69 | RTIRKLPLMSLSEYF | 7

Target: SpNbp2
Assay: as above
Method in brief: as §1

Row | Binder | SPOT peptide array binding signal intensity
70 | RTIRKLPLMSLSEYF | 484

Target: SpPex13
Assay: as above
Method in brief: as §1

Row | Binder | SPOT peptide array binding signal intensity
71 | RTIRKLPLMSLSEYF | 26

Target: SpRvs167
Assay: as above
Method in brief: as §1

Row | Binder | SPOT peptide array binding signal intensity
72 | RTIRKLPLMSLSEYF | 20

Target: SpSla1-D1-D2
Assay: as above
Method in brief: as §1

Row | Binder | SPOT peptide array binding signal intensity
73 | RTIRKLPLMSLSEYF | ≤ 0

Target: SpSla1-D3
Assay: as above
Method in brief: as §1

Row | Binder | SPOT peptide array binding signal intensity
74 | RTIRKLPLMSLSEYF | 19
